Screens (PubChem BioAssay)
Compounds with a hit are over-represented: about 21% of the library has one in this group of screens.
Shiga toxin inh: inhibitors of Shiga toxin in Vero cells; inhibition, % at 38.7 µM; Vero cells, Shiga toxin protein synthesis inhibition reporter; actives 9.2% (n = 290,000); in the data active = inhibition mostly above about 28%, no sharp cut-off; inactive = mostly below about 43%; note: 0% is about no effect
Pf growth 96h: P. falciparum growth inhibition at 96 hour, primary screen for plastid delayed-death inhibitors. AID 504834. P. falciparum luciferase reporter growth, 96 h. actives 6.9% (n = 320,000). Potency, µM (titrated, usually from 28.7 µM), without a hit: at the top dose activity change, negative = inhibition, usual class: inhibitors; note: potency is the fitted concentration of half-maximal effect; % is set by controls: 0 for no effect and ±100 for the full control effect
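Compounds incubated with erythrocytes infected by luciferase-expressing P. falciparum (2% hematocrit, 0.05% parasitemia final) for 96 hours, 37 C in 5% CO2. Growth inhibition scored as decreased luciferase luminescence.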
NS1 inh: influenza NS1 inhibition | Potency, µM (titrated, usually from 46.1 µM), inactives show top-dose activity, positive = more growth | actives 0.4% (n = 270,000); calls by dose curve; note: potency is the fitted concentration of half-maximal effect; actives are rising curves; nearly all actives have a fitted effect of over 50% in size
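Recovery from NS1-induced slow growth read by OD600 in budding yeast switched to galactose assay medium (pH 6.0, -URA) at 1:100 dilution. Compound 23 nl per well; the matching strain lacking NS1 serves as control.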
FBPA Giardia inh: blocks Giardia fructose-bisphosphate aldolase activity | purified Giardia FBPA | Potency, µM (highest dose often 59.6 µM), for inactives: top-dose activity, negative = inhibition, actives largely listed as inhibitors | actives 0.71% (n = 290,000) | AID 2451; note: potency is the fitted concentration of half-maximal effect; % is set by controls: 0 for no effect and ±100 for the full control effect; nearly all actives have a fitted effect of over 55% in size
Target sequence (A8B2U2 whole entry, looked up): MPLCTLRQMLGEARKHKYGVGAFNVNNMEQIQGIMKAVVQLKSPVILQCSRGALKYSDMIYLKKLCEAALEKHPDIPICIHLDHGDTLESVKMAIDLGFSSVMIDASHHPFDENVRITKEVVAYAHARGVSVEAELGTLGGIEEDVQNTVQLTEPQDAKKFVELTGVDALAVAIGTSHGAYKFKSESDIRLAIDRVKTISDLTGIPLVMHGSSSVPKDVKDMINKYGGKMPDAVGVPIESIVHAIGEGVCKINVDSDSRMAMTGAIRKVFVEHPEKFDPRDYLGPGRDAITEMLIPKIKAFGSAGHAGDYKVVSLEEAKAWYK
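40 nM FBPA preincubated 10 min at RT with compound (up to 57.5 uM final), then substrate plus GAPDH/TPI/NAD/arsenate coupling and diaphorase/resazurin added. Fluorescence read after 20 min at RT, 525/598 nm.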
Pf growth 48h: P. falciparum growth inhibition at 48 hours (one generation); actives 5.9% (n = 310,000); Potency, µM (highest dose often 28.7 µM), inactives show at the top dose activity change, negative = inhibition, usual class: inhibitors; P. falciparum luciferase growth in erythrocytes, 48 h; note: potency is the fitted concentration of half-maximal effect; % is set by controls: 0 for no effect and ±100 for the full control effect
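Parasite viability was followed by luminescence of a genomically integrated firefly luciferase. Cultures held 0.1% parasitemia at 2% hematocrit (final), incubated under 5% CO2 at 37 C.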
Cycloheximide cs: counter-screen for Shiga toxin inhibitors: cycloheximide protein synthesis inhibition. cell reporter, cycloheximide protein synthesis inhibition counterscreen. max response, %. actives 12% (n = 300,000). AID 2314; in the data active = max response mostly above about 13%, no sharp cut-off; inactive = mostly below about 14%; note: read at 38.3 µM for the half of the compounds with a filed dose; 0% is about no effect
Numbers without * were called inactive; i = inactive; u = inconclusive; x = no result given; + = active, no number; [ ] = dose if it differs, or a comment. Unless noted, calls come from the whole dose curve; as a rule, active = well fitted curve in the direction sought with a large enough effect; inconclusive = small, poorly fitted or top-dose-only effect, or another doubt; inactive = no such curve, though single readings can be large; an effect the other way counts as inactive or inconclusive.

SMILES	Shiga toxin inh	Pf growth 96h	NS1 inh	FBPA Giardia inh	Pf growth 48h	Cycloheximide cs
O=C(CCc1nc(-c2ccccc2F)no1)Nc1cccnc1	-29.7	-21.9%	-11.9%	x	13.8%	1.3
CCOc1cc(/C=N/N=C/c2ccc(O)c(OCC)c2)ccc1O	21.2	5.0%	2.5%	10.5%	x	10.7
O=C(CCl)N1c2ccccc2CCc2ccccc21	-8.8	u	-23.6%	-7.7%	10.4µM*	-1.7
COc1cccc(-n2c(SCC(=O)N3CCOCC3)nnc2-c2c[nH]c3ccccc23)c1	-19.9	10.4µM*	-1.5%	-26.1%	x	-6.9
COc1ccc(OC)c(CN2CCC(C(=O)N3CCN(c4ccccc4F)CC3)CC2)c1	-5.6	u	u	-5.7%	-9.5%	-2.5
CCN1C(=O)N[C@@H](c2ccco2)C(C(C)=O)=C1C	x	x	x	7.3%[12.9 µM]	x	x
O=C1NC(=O)/C(=C/c2ccc(O)cc2)S1	75.3*	334.5%	-5.3%	11.1%	110.3%	36.0*
CCCCCCC/C=C/C1=CC2(C)CC1(C)C(CCCCCCC)CC2=O (stereo not given)	x	x	x	1.6%[12.9 µM]	x	x
COc1ccc(NC(=O)C2CCC(CNS(=O)(=O)c3cccs3)CC2)cc1OC (stereo not given)	-3.4	-19.7%	x	-5.0%	u	6.2
NCCC[C@@H](CC(=O)N[C@@H]1CCNC[C@H]1C(=O)N[C@H](CC(=O)N[C@@H](CCC(=O)O)CC(=O)O)Cc1c[nH]c2ccccc12)NC(=O)C[C@H](CO)NC(=O)[C@@H]1CCCC[C@H]1N	x	x	x	-19.2%	x	x
CCc1nc2ccccc2nc1N1CCN(S(=O)(=O)c2ccccc2)CC1	-4.0	14.7µM*	1.8%	0.3%	u	-2.2
COc1ccc(C(=O)C2CCCN(Cc3cnc(C)s3)C2)cc1OC (stereo not given)	-13.1	14.7µM*	-2.5%	0.9%	4.1%	-1.0
S=C(NCCc1c[nH]c2ccccc12)NC1CCCCC1	59.8	-1.8%	x	-1.5%	23.5%	16.3
CCOc1ncccc1C(=O)Nc1cc(S(=O)(=O)N2CCCCC2)ccc1C	x	9.28µM*	x	x	11.7µM*	x
O=C(Nc1ccc(Cl)cc1)OCCN1CCN(Cc2ccccc2)CCC1=O	+	x	x	0.9%	x	34.1*
COCCNC(=O)CN1N=C(c2ccc(C)cc2)CCC1=O	-9.6	7.0%	0.4%	0.2%	25.6%	1.1
COc1ccccc1NC(=O)CN1CCN(CC(=O)Nc2ccc(C)c(F)c2)CC1	-9.3	u	-12.0%	-2.2%	u	-1.3
CCOC(=O)c1sc2nc(C)cc(C)c2c1N	77.8*	u	5.3%	13.8%	-28.8%	50.4*
COc1ccc(OC)c(CCNC(=O)CC2(CC3=NS(=O)(=O)c4ccccc4N3)CCCC2)c1	-2.9	16.0%	-0.1%	-4.8%	u	-0.4
COc1ccc(NC(=O)CN2CCN(CC(=O)Nc3ccccc3Cl)CC2)c(OC)c1	-6.5	14.7µM*	-1.3%	1.8%	x	-3.0
CC(C)C[C@H]1C(=O)N2CCC[C@@H]2[C@]2(O)O[C@](NC(=O)[C@@H]3C=C4c5cccc6[nH]c(Br)c(c56)C[C@H]4N(C)C3)(C(C)C)C(=O)N12	x	x	x	-21.3%	x	x
CCC(C)(C)n1nnnc1C(C(C)C)N(Cc1cccnc1)Cc1ccco1 (stereo not given)	-5.2	4.5%	-0.5%	1.5%	u	-6.0
CCOC(=O)N1CCC(N(C(=O)Nc2ccc(CC)cc2)C(C)CC)CC1 (stereo not given)	47.3	i	-34.7%	-8.9%	-0.8%	13.6*
Cc1cc2cc(CNC(=O)c3ccc(S(=O)(=O)N4CCCCC4)cc3)ccc2n1C	17.4	42.5%	1.26µM*	-29.4%	x	9.3
Cc1cc(C)c(S(=O)(=O)Nc2ccc[nH]c2=O)c(C)c1	6.6	x	1.1%	5.61µM*	0.5%	0.3
SMILES	Shiga toxin inh	Pf growth 96h	NS1 inh	FBPA Giardia inh	Pf growth 48h	Cycloheximide cs
Cc1ccccc1N1CCN(C(=O)c2ccccc2NC(=O)c2ccccc2C(=O)O)CC1	-3.1	10.1%	2.9%	3.8%	5.0%	-1.3
CCN(CC(=O)NC1CCS(=O)(=O)C1)S(=O)(=O)c1c(C)c(C)cc(C)c1C (stereo not given)	x	12.2%	x	x	15.9%	x
CCOc1ccc(-n2c(-c3cccs3)nc3ccccc3c2=O)cc1	16.7	9.28µM*	0.4%	-3.3%	0.6%	-3.8
CN1c2ccccc2N(C)C1(C)c1ccccc1	13.3	-0.1%	u	u	2.33µM*	0.5
N#Cc1ccccc1S(=O)(=O)N1CCN(S(=O)(=O)c2ccc(Br)c(C(=O)O)c2)CC1	-5.5	u	6.2%	5.1%	-20.7%	1.4
O=c1cc(NCc2ccccc2)nc2ccccn12	37.7	19.9%	0.1%	-6.8%	166.6%	16.6*
COc1ccc(C)cc1Nc1n[n+](-c2ccccc2)c(-c2ccc(SC)cc2)s1	51.5*	u	4.1%	u	u	41.8*
